aSyn yeast inh: rescues yeast growth from alpha-synuclein toxicity | AID 652106 | Yeast expressing alpha-synuclein, growth rescue, BacTiter-Glo, 24 h | Potency, µM (titrated, usually from 46.1 µM), for inactives: top-dose growth rescue (activation), actives largely listed as activators | 370,000 compounds, 0.14% hits; note: % of control where 0% means no effect; nearly all actives have a fitted effect of over 65% in size
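Screening used galactose-induced yeast with toxic alpha-synuclein levels, exposed to compound for 24 hr at 30 deg C. Cell growth, read with BacTiter-Glo luminescence, gave the measured signal.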
FUS suppressor: rescues growth of FUS-expressing yeast. S. cerevisiae FUS-expressing, growth rescue, OD600, 24 h. Potency, µM (highest dose often 76.6 µM), hits mostly activators. 390,000 compounds, 0.24% hits. AID 1347120;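 note: plate controls were DMSO vehicle for no effect and reference control for full effect; nearly all actives have a fitted effect of over 55% in size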
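Yeast expressing FUS under galactose induction, OD 0.005 in 2% galactose medium; compounds in a dilution series, 24 h at 30C. Growth rescue by absorbance at 600 nm; CP55940 positive control, DMSO negative.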
TDP43 rescue: inhibitors of TDP-43 toxicity in yeast; TDP-43 expressing yeast growth rescue, BacTiter-Glo, 24 h; Potency, µM (top dose mostly 46.1 µM), for the others: at the highest dose growth rescue (activation), hits mostly activators; 410,000 compounds, 1.8% hits; note: % of control where 0% means no effect; nearly all actives have a fitted effect of over 50% in size
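Yeast cells expressing TDP-43 under galactose induction are exposed to compounds for 24 hr at 30 deg C. BacTiter-Glo luminescence measures growth, so protective compounds score as activators.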
Mito fusion act: mitochondrial division inhibition or fusion activation. S. cerevisiae fusion-defective mutant growth rescue, CellTiterGlo 48 h. Potency, µM (top dose mostly 46.1 µM), without a hit: top-dose growth rescue (activation), usual class: activators. 320,000 compounds, 0.23% hits; note: % of control where 0% means no effect; nearly all actives have a fitted effect of over 45% in size
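Compounds are tested for their ability to restore growth of mitochondrial fusion-defective yeast strains at non-permissive 37C in YPEG medium over 48 hours. Viability is quantified by luciferase luminescence.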
Abeta yeast res: compounds reversing amyloid beta toxicity in yeast; yeast expressing A-beta42, growth rescue, OD600, 48 h; response scale: 0% DMSO, 100% iron-clioquinol control; 410,000 compounds, 0.063% hits; AID 1347071; Potency, µM (highest dose often 46.1 µM), hits mostly activators; note: nearly all actives have a fitted effect of over 55% in size
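Yeast A-beta toxicity model in growth medium with pinned compounds, 48 h at 30 C; growth read as absorbance at 600 nm. Normalized to FeCl3/clioquinol equimolar mix (positive) and DMSO (negative).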
* hit, by the source's call; i = inactive; ? = inconclusive; . = no result shown; ! = not confirmed by another sample; [ ] = remark or other dose. Most compounds without a hit are left out; they make up all but 2.2% or so of the library. Calls come from the whole dose curve; as a rule, active = well fitted curve in the direction sought with a large enough effect; inconclusive = small, poorly fitted or top-dose-only effect, or another doubt; inactive = no such curve, though single readings can be large; an effect the other way counts as inactive or inconclusive. Potency is the fitted concentration of half-maximal effect.

SMILES	aSyn yeast inh	FUS suppressor	TDP43 rescue	Mito fusion act	Abeta yeast res
O=C1Cc2ccccc2C(=O)N1	-8.0%	i	22.4µM*	.	i
O=C(NC(=S)NCc1ccc2c(c1)OCO2)c1ccccc1	21.5%	i	15.8µM*	-13.1%	?
O=C(Cc1ccc(Br)cc1)N1CCN(C(=O)c2ccccc2)CC1	1.1%	i	19.1%	-3.2%	i
CC(=O)c1ccc(NC(=S)N2c3ccccc3CC2C)cc1 (configuration not stated)	?	i	15.8µM*	-7.6%	i
COc1ccc(NC(=O)CCc2c(C)nc3c(-c4ccc(F)cc4)c(C)nn3c2C)c(OC)c1	.	i	9.7%	.	i
COc1ccc(N(C)C(=O)Cn2cc(S(=O)(=O)N3CCN(c4ccccc4F)CC3)c3ccccc3c2=O)c(OC)c1	.	?	-4.6%	.	i
O=C(O)CNC(=S)N(Cc1ccccc1)Cc1cccs1	1.0%	i	-12.9%[1.82 µM]	-4.7%	i
CCn1c(-c2ccccc2O)n[nH]c1=S	0.6%	i	-19.7%	-2.5%	i
O=S(=O)(NCC(c1ccco1)N1CCN(c2ccc(F)cc2)CC1)c1cc(F)ccc1F (configuration not stated)	.	i	21.1%	.	?
Cc1cc(C)n(-c2ccc(C(=O)N3CCc4ccccc43)cc2)n1	-3.2%	i	11.2µM*	11.5%	i
O=C(Nc1nccs1)c1ccc(COc2ccccc2Cl)o1	-2.7%	i	7.08µM*	20.4%	i
Cc1cccc(C)c1-n1nnnc1C1(C)CCC(=O)N1C1CC1 (configuration not stated)	2.7%	i	?	.	i
CC[C@@H]1Cc2[nH][nH]c(=O)c2[C@@H](c2ccc(Cl)cc2)O1	2.4%	i	15.8µM*	.	i
CCOC(=O)c1cnc2ccc(OCC)cc2c1NCc1ccccc1	0.8%	.	8.0%	-4.9%	i
O=C(O)CCc1nc(-c2ccc(Cl)cc2)no1	12.5%	.	14.1µM*	4.3%	i
COc1cc2c(C(=O)N3CCN(c4cccc(C(F)(F)F)c4)CC3)cn(CC(C)C)c(=O)c2cc1OC	.	22.4µM*	?	.	i
CC(C)CCNc1nc(Nc2ccccc2)c2cnn(C)c2n1	.	?	17.8µM*	.	i
CC1(C)SC2c3ccccc3C(=O)N2[C@@H]1C(=O)NC1CCCC1 (some centres not stated)	-8.5%	i	0.7%	17.5%	i
CCOc1ccc(/C=N/NC(=S)NC2CC3C=CC2C3)cc1 (configuration not stated)	-10.1%	i	16.2%	-9.8%	7.94µM*
Cc1ccc(S(=O)(=O)Nc2ccc3c(c2)C(=O)N([C@H](C)CO)C[C@H](C)[C@@H](CN(C)C(=O)NC2CCCCC2)OCCCC[C@@H](C)O3)cc1	0.4%	15.8µM*	24.2%	.	i
Cc1sc2ccccc2[n+]1CCCCI	13.5%	.	.	.	.
COc1ccc(-n2nnnc2SCC(=O)NCCc2ccccc2)cc1OC	-0.9%	i	-14.1%	0.7%	i
Oc1ccc(Oc2ncc(Cl)cc2Cl)cc1	13.3%	.	8.91µM*	9.8%	i
CC(=O)NC1CC2CCCC(C1)N2S(=O)(=O)c1cccc(F)c1 (configuration not stated)	-0.7%	31.6µM*	-4.8%	6.0%	i
Cc1ccc(CCNc2ncnc3onc(-c4ccc(Cl)cc4)c23)cc1	.	i	20.7%	.	i
SMILES	aSyn yeast inh	FUS suppressor	TDP43 rescue	Mito fusion act	Abeta yeast res
CCCN(CC(=O)Nc1cccc(Br)c1)CC(=O)Nc1ccc(F)c(F)c1F	?	i	14.1µM*	1.6%	i
Cc1cc(N2CCN(c3ccccc3)CC2)n2cnnc2n1	.	i	8.3%	.	i
COc1ccccc1CC(=O)Nc1nc(-c2ccc(F)c(F)c2)cs1	-7.4%	i	17.8µM*	0.5%	i
O=C(COC(=O)/C=C/c1ccc(OC(F)F)cc1)Nc1ccc(N2CCOCC2)cc1	8.0%	i	22.0%	2.8%	i
O=C(CSc1nc(C(F)(F)F)cc(=O)[nH]1)N1CCC(Cc2ccccc2)CC1	-0.9%	i	-23.0%	-12.4%	i
CCOC(=O)c1cccc(C2=CC(=O)C[C@H](c3ccc(OC)cc3)C2)c1	0.8%	?	?	26.0%	i
O=C(C1CCCN(S(=O)(=O)c2cccs2)C1)N1CCN(Cc2ccccc2)CC1 (configuration not stated)	.	i	.	.	.
COc1cc(Nc2nc(SCc3cccc(Cl)c3)nc3ccccc23)cc(OC)c1	.	i	17.8µM*	.	i
CN=C(Nc1cc(Cl)ccc1Cl)SC1CC(=O)N(c2ccc(C(=O)OC)cc2)C1=O (configuration not stated)	?	?	25.1µM*	-11.9%	?
C(=N\Nc1nc(-c2ccccn2)nc2ccccc12)/c1ccccc1	12.6µM*	.	.	-3.8%	.
CC(C)(C)N(Cc1ccccc1)C(=O)CSc1ncn[nH]1	-3.5%	i	-23.2%	31.6µM*	i
COc1ccccc1C(=O)Nc1ccc(Br)cc1C	4.5%	i	17.8µM*	17.4%	i
Cn1cc(CN2CCC(Oc3ccc(C(=O)N4CCCCC4)cc3)CC2)cn1	-2.0%	i	-1.2%	-2.8%	i
CCC(=O)OC1(C)C(=O)C=C2C=C(C3CC3)OC=C2C1=O (configuration not stated)	-11.5%	i	?	.	i
COc1cc2[nH]c(C(=O)N3CCN(c4ccccc4F)CC3)cc2c(OC)c1OC	13.2%	i	35.5µM*	-16.8%	i
O=[N+]([O-])c1ccc(Sc2ccncn2)c([N+](=O)[O-])c1	2.3%	i	35.5µM*	.	i
Cc1ccccc1N1CCN(S(=O)(=O)c2ccccc2)CC1	5.6%	i	12.6µM*	16.0%	i
Cc1ccc(CNC(=O)c2ccc(CSCc3ccc(C)cc3)o2)cc1	.	i	1.3%	.	i
COC(=O)C[C@@H]1CC[C@H]2[C@@H](COc3ccc(NC(=O)c4cc(C)on4)cc3C(=O)N2C)O1	.	i	.	.	.
CCCCc1ccc(S(=O)(=O)NC(=O)C2(C)CCN2C(=O)C/C=C/c2ccccc2)cc1 (configuration not stated)	-38.1%	i	7.6%	.	i
CC(=O)Nc1ccc(C(=O)OCc2ccccc2Cl)cc1	-25.2%	i	20µM*	16.3%	i
COc1ccc(C(=O)c2coc3ccc(OC(C)=O)cc23)cc1	-13.2%	i	12.6µM*	-1.0%	i
O=[N+]([O-])c1ccc(N2CCN(Cc3ccccc3)CC2)s1	-10.9%	i	-7.4%	9.9%	i
COC(=O)c1ccc(C2C=C(c3ccc(Cl)cc3)Nc3nc4ccccc4n32)cc1 (configuration not stated)	.	i	10µM*	.	i
COCCOc1ccc(C(F)(F)F)cc1NC(=O)c1ccccc1	-0.4%	i	?	13.4%	i
O=C(CSc1nc2ccc(Nc3nc(N4CCOCC4)nc(N4CCOCC4)n3)cc2s1)Nc1ccccc1Cl	-10.4%	i	-9.6%	-0.9%	i
COc1ccc(CN(C)C(=O)CNC(=O)c2ccc3ccccc3c2)c(OC)c1	0.0%	i	22.3%	10.1%	i
Cc1cc(Nc2ccc(C(C)C)cc2)nc(-n2nc(C)cc2C)n1	.	?	20µM*	.	i

Bioassay records: PubChem, National Center for Advancing Translational Sciences (NCATS)
